Outcome and AC50 data for 25 molecules are collected here from PubChem BioAssay (EPA / NIEHS).

As a reminder, the AC50 is the concentration at which the activity in the assay is half-maximal.

Active and inactive are the calls of the source. The calls were made as follows: active = hit-call score of the fitted dose curve at least 0.9, where 1 is the maximum; inactive = score below 0.9.

The nature of the experiment: ATG_TGFb_CIS: Attagene CIS-FACTORIAL HepG2 Assay for human Transforming Growth Factor (TGF) (AID 2282967). Conditions: HepG2 Attagene CIS TGFb reporter, mRNA transcription; actives raise or lower the signal. Summed up:
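Bidirectional fitting relative to DMSO gave the endpoint. Underlying data: reporter mRNA from HepG2 cells carrying transiently transfected cis-regulated reporter constructs, harvested 24 h after dosing and analyzed by RT-PCR and capillary electrophoresis.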
For `Nc1ccn([C@H]2CS[C@@H](CO)O2)c(=O)n1`, the molecule was called inactive.
On the same count and under the same terms, as for `Cc1cc(C)nc(NS(=O)(=O)c2ccc(N)cc2)n1`, the entry is “inactive”; as for `CC1(C)CCC[C@]2(C)[C@H]3CCO[C@]3(C)CC[C@@H]12`, “inactive”; as for `O=c1c(O)c(-c2ccc(O)cc2)oc2cc(O)cc(O)c12`, “inactive”.
Same read-out and setting: as for `CC(C)(C)C1=CC(=O)C(C(C)(C)C)=CC1=O`, the entry is “inactive”.
Take `CCCCOC(=O)CCCCCCCC(=O)OCCCC`: the outcome was inactive.
Still for that read-out and setting: as for `Cc1[nH]c(=O)c(C#N)cc1-c1ccncc1`, the entry is “inactive”; as for `CC(Oc1cc(Cl)ccc1Cl)C(=O)O` (stereo not given), “inactive”; as for `CC1=CC[C@@]23C[C@@H]1C(C)(C)[C@@H]2CC[C@H]3C`, “inactive”.
The same measure, in the same setting: as for `O=[N+]([O-])c1cccc(Cl)c1`, the entry is “inactive”; as for `CC(C)(N=C=O)c1cccc(C(C)(C)N=C=O)c1`, “inactive”; as for `CCCCCCC(C)(C)S`, “inactive”.
Same read-out and setting: as for `CN(C)c1ccncc1`, the entry is “inactive”.
As for `CN(C)CCOC(C)(c1ccccc1)c1ccccn1` (stereo not given), the molecule was classed as inactive.
Still for that read-out and setting: the result for `CC(=O)OCCCc1ccccc1` reads “inactive”; that for `CC(C)C[C@H](NC(=O)OCC1c2ccccc2-c2ccccc21)C(=O)O`, “inactive”.
Same read-out and setting: as for `C[C@@H]1CCN(C(=O)[C@H](CCCN=C(N)N)NS(=O)(=O)c2cccc3c2NC[C@H](C)C3)[C@@H](C(=O)O)C1`, the entry is “inactive”; as for `N#Cc1cscn1`, “inactive”.
As to `Nc1c(S(=O)(=O)O)cc(Br)c2c1C(=O)c1ccccc1C2=O`, the outcome was inactive.
`CC/C=C\CC/C=C/CO`: the result was inactive.
The same measure, in the same setting: as for `C=CCN(CC=C)CC=C`, the entry is “inactive”; as for `C=Cc1ccc(C(C)(C)C)cc1`, “inactive”.
Regarding `OCCCCC(O)CO` (stereo not given), the molecule was called inactive.
Consider `C=CCCCCCCCCCC`, for which the outcome was inactive.
Turning to `CC1(C)C2=CCCC(C)(C)[C@]23CC[C@H]1C3`, the AC50 was 100 µM (active).
